# Experimental data: PubChem BioAssay (NCI)
# Several values for one entry are separate records, joined by “and”; a condition that tells them apart may be missing. Identical values can stand only once. This is part of a sample that, as a whole, favours compounds with a hit. Of some 83,000 tested, about 20% had one in any assay.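 Percent growth is the endpoint: 0 to 100 indicates growth inhibition (40 means 60% inhibition), 0 means no net growth, and negative values indicate cell death.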 Activity calls are given as the source filed them. Rule for the calls: active = growth percent below 10; inactive = the rest.
# System: MDA-MB-468 breast
# Assay: NCI-60 one-dose screen, 48 h (100 = growth as untreated, 0 = no growth, -100 = all killed)
# Conditions: 10 µM unless noted
row,Structure (SMILES),growth
1,CCOC(=O)c1sc(N)c(C(=O)OCC)c1C,59.4% (inactive)
2,O=C(Cc1ccc(F)cc1)c1ccccc1,127% (inactive)
3,O=C1CSC(c2ccccc2Cl)N1c1nnc(-c2ccncc2)o1 (stereo not given),98.4% (inactive)
4,BrC1=C(Br)C(Br)(Br)C(Br)=C1Br,97.7% (inactive)
5,CN(C)CCNc1cc(-c2ccccc2)nc2ccccc12,-33.3% (active)
6,CCN=C1C=CC(=C(c2ccc(N(CC)CC)cc2)c2ccc(N(CC)CC)cc2)c2ccccc21,-74.1% (active)
7,CN(C)C(=S)N(C)C,114% (inactive)
8,Cc1sc2nc(NCCc3c[nH]c4ccc(Cl)cc34)[nH]c(=O)c2c1C,4.19% (active)
9,Cc1ncc(C(=O)Nc2ccc(CN3CCN(C)CC3)c(C(F)(F)F)c2)cc1C#Cc1c(N)ncc2ccccc12,-74.8% (active)
10,Fc1ccc(-c2cc3nc(C(Cl)Cl)nc(-c4ccccc4)n3n2)cc1,-59.1% (active)
11,COc1ccc(C2=CN3CC=CC3CC2=O)cc1 (stereo not given),95.3% (inactive)
12,Cc1cc(C)c2c(n1)sc1c(Nc3ccc(O)cc3)ncnc12,23.8% (inactive)
13,CCCCCCCCCCC(C[N+](C)(C)C/C=C/c1ccccc1)C(O)c1ccccc1 (stereo not given),-69.4% (active)
14,CS(=O)(=O)c1ccc(-c2nn(-c3ccccc3)cc2/C=N/NC(=O)c2nc(N)n[nH]2)cc1,98.2% (inactive)
15,Cc1cc(O)c(C(C)C)cc1N=O,62.6% (inactive) and 104% (inactive)
16,Cc1nn2c(/C=C3/C(=O)Nc4ccc(Cl)cc43)c(-c3ccccc3)nc2s1,35.7% (inactive)
17,CCN(CC)CCN1CNC(=S)NC1,99.7% (inactive)
18,CC[N+](CCCCCCCCCC[N+](CC)(c1ccccn1)c1ccccn1)(c1ccccn1)c1ccccn1,-1.91% (active)
19,COc1c(OCCCN2CCOCC2)ccc2c3n(c(=NC(=O)c4cnc(N)nc4)nc12)CCN3,-23.5% (active)
20,N#CC(=S)Nc1ccc(Cl)c(Cl)c1,-5.08% (active)

row,Structure (SMILES),growth
1,CCOc1cccc(-c2nc3sccn3c2-c2ccnc(S(C)(=O)=O)n2)c1,-0.693% (active)
2,CCCCOC(=O)c1c(C)[nH]c(/C=C2\N=C(c3ccc[nH]3)C=C2OC)c1C,-58.2% (active)
3,O=Nc1c(O)ccc2ccccc12.O=Nc1c(O)ccc2ccccc12.O=Nc1c([O-])ccc2ccccc12.[Fe+3],106% (inactive)
4,COc1cc(C2=NN(c3ccc(S(N)(=O)=O)cc3)C(c3ccc(Cl)cc3)C2)cc(OC)c1OC (stereo not given),38.3% (inactive)
5,CCC(=O)NC1=C(Cl)C(=O)C(NC(=O)CC)=C(Cl)C1=O,-69.8% (active)
6,COc1cc(C(=O)c2c(-c3ccccc3)oc3c(OC)cccc23)cc(OC)c1OC,18.4% (inactive)
7,CCCCCCCCCCn1cc[n+](C)c1,-42.1% (active)
8,Cc1[nH]c2ccccc2c1C1=CC(=O)C=CC1=O,72% (inactive)
9,C=CC[N+]1(CC)CCN=C1CCCCCCCCCCCCCCCCC (stereo not given),-82.6% (active)
10,COc1cc(CCCO)c(OC)c(OC)c1OC,104% (inactive)
11,COc1cc(/C=C2\CN(S(=O)(=O)c3ccc(C)cc3)C/C(=C\c3cc(CN4CCOCC4)c(O)c(OC)c3)C2=O)cc(CN2CCOCC2)c1O,-45.9% (active)
12,O=C1/C(=C/c2ccc(Cl)cc2)SC(=S)N1CCc1ccc(O)cc1,73.1% (inactive)
13,COc1cccc(OC)c1Oc1c(-c2nc3ccccc3s2)c(C)nn1-c1ccccc1,71.2% (inactive)
14,O=C1Cc2cc(CCN3CCN(CCOCCO)CC3)c(Cl)cc2N1Cc1ccc(-c2ccccc2-c2nn[nH]n2)cc1,82.7% (inactive)
15,O=C1CCCN1C1CCN(Cc2cc3ccccc3[nH]c2=O)c2ccccc21 (stereo not given),83.5% (inactive)
16,C=C[C@]1(C)C=C2C(=O)[C@@]3(O)OC[C@@]4(CCCC(C)(C)C43O)C2(O)C(O)C1 (stereo not given in full),-18.7% (active)
17,COc1cccc(/C=C2\Cc3ccccc3C2=O)c1,99.6% (inactive)
18,OCC1OC(n2ccc3c2ncn2ncnc32)C(O)C1O (stereo not given),-5.09% (active)
19,Cc1cc(N2CCN(C)CC2)nc(N(CCNc2ccnc3cc(Cl)ccc23)Cc2ccco2)n1,37.5% (inactive)
20,CCCCN(Cc1ccc(C(=O)NO)cc1)C(=O)Nc1ccc(OCCCCCCCCCn2cc(CCCCC(=O)N[C@H](C(=O)N3C[C@H](O)C[C@H]3C(=O)NCc3ccc(-c4scnc4C)cc3)C(C)(C)C)nn2)cc1,0.0949% (active)
